According to PubChem BioAssay AID1044 (The Scripps Research Institute Molecular Screening Center, 2008):
In all, about 16,000 compounds went through this assay and about 240 (1.5%) were called active. No stated cut-off is given here; in the data, active means activation above about 80%; inactive means the rest. This excerpt belongs to a sample that is enriched for actives.

Biological target: Sphingosine 1-phosphate receptor 1 (Homo sapiens) (UniProt P21453)
Assay: activates the human S1P1 receptor (AID 1044)
Settings: S1P1 agonist cell-based reporter assay; at 4.5 µM; active compounds read high

Sequence of Sphingosine 1-phosphate receptor 1 (Homo sapiens) (P21453 whole entry, looked up): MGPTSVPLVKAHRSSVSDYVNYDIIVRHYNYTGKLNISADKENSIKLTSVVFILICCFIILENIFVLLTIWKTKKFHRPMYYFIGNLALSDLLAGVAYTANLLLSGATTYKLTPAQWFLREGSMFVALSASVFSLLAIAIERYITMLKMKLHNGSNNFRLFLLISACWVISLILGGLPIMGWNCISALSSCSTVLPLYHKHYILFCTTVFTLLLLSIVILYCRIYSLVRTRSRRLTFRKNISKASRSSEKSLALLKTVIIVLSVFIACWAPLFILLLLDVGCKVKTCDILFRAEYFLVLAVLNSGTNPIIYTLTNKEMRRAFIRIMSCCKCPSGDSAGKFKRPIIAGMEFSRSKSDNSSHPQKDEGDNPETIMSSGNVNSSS

activation, active:
CCOC(=O)c1c(NS(=O)(=O)c2cccc3nsnc23)sc(C)c1C 117%
O=C(CNC(=O)c1ccccc1F)c1ccc(Br)cc1 84.7%

activation, inactive:
O=C1c2ccccc2O[C@@H](c2ccccc2)[C@@H]1NC1CCCCC1 75.6%
c1ccc2sc(-c3csc(-c4ccc5c(c4)OCCO5)n3)nc2c1 7.46%
Cn1cccc1CNC(=O)c1cc(F)cc2c1OCOC2 21.1%
O=C(Nc1cc2ccccc2s1)N1CCN(Cc2c(F)cccc2Cl)CC1 8.18%
COC(=O)c1cc(C(N)=O)c(SC)s1 -10.8%
NNC(=O)c1cc2ccccc2s1 8.06%
CCCCCCCCc1ccc(C(=O)O)cc1 19.6%
NC(=O)c1sccc1Br -10.4%
COC(=O)c1ccc(S(=O)(=O)NNC(=O)c2cn3cc(C(F)(F)F)cc(Cl)c3n2)n1C -20.2%
Cc1cc(C2=CSC3=NCCN23)ccc1Cl 8.4%
CN(NC(=O)c1ccc(Cl)s1)c1cnn(-c2cc(Cl)cc(Cl)c2)c(=O)c1Cl 7.36%
Cc1ccc(S(=O)(=O)NC(=O)NCCSCc2ccco2)cc1 -7.47%
N#Cc1cncc(Br)c1 -9.98%
CCOC(=O)N/N=C(\C)c1cccc(NC(C)=O)c1 3.43%
CSc1nc2c(c(/C=C/c3ccccc3)c1C#N)CCC2 -18.1%
O=C(Nc1ccc(OCc2ccccc2)cc1)OCC1CN(Cc2ccccc2)CCO1 (centres undefined) 43.9%
COC(=O)c1sccc1NC(=S)Nc1ccc(C)cc1 -27.1%
N#Cc1sccc1Br -1.57%
O=C1NC(=O)c2cc([N+](=O)[O-])c(Sc3c(Cl)cccc3Cl)cc21 16.5%
NNC(=O)COc1ccc(C2SCCS2)cc1 -2.77%
COCn1nnc2ccccc21 1.03%
O=c1c2c(nc3nc[nH]n13)CCC2 1.21%
O=C1/C(=C/c2ccc3c(c2)OCO3)CCC/C1=C\c1ccc2c(c1)OCO2 11.5%
Fc1cccc(Cl)c1CN1CCN(c2ncnc3scc(-c4cccs4)c23)CC1 10.1%
Cn1cc(Br)c(-c2ccc(NC(=O)Nc3ccc(Cl)cc3)cc2)n1 48.5%
FC(F)(F)C1=CC=NCCN1 1.36%
O=C(CSc1nnc(-c2ccncc2)n1Cc1ccccc1)Nc1nnc(-c2ccco2)s1 4.05%
